DT40 TDP1 CPT: DT40-hTDP1 cell growth loss with CPT. chicken DT40 Tdp1-/-;hTDP1 cells + 20 nM CPT, ATP luminescence, 48 h. Potency, µM (titrated, usually from 46.2 µM), inactives show at the highest dose activity change, negative = growth inhibition, usual class: inhibitors. 420,000 compounds, 12% hits. AID 686979; note: potency is the fitted concentration of half-maximal effect; % is set by controls: 0 for no effect and ±100 for the full control effect; nearly all actives have a fitted effect of over 55% in size
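Chicken DT40 Tdp1-/- cells complemented with human TDP1, 400 cells/well, exposed to compounds plus 20 nM camptothecin for at least 48 h at 37 C; viability read as ATP content by CellTiter-Glo luminescence.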
D3 antag: antagonists of human D3 dopamine receptor; 360,000 compounds, 2.5% hits; D3R cells, DiscoveRx beta-arrestin luminescence, antagonist mode; active compounds read low; max response, negative = inhibition, %; P35462; in the data active = max response below about -50%; inconclusive = no clear call, values can overlap the other calls; note: % is set by controls: 0 for no effect and ±100 for the full control effect
Target sequence (P35462 whole entry, looked up): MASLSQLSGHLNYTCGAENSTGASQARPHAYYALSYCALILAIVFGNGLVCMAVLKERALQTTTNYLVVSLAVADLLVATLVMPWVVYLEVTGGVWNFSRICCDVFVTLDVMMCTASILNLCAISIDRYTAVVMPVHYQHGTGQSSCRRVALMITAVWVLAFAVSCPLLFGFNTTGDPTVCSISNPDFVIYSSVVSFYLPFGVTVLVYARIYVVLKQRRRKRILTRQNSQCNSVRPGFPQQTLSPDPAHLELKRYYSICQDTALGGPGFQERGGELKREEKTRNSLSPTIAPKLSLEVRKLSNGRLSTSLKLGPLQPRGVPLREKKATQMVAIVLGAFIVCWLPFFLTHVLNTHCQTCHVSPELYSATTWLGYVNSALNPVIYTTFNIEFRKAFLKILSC
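Cells expressing the human receptor were seeded at 1500 cells/well, incubated overnight at 37 degrees C in 5% CO2, then exposed to library compounds with dopamine controls for 90 minutes at 37 degrees C before luminescent detection.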
DRD3 agonist: agonists of human D3 dopamine receptor; P35462; 410,000 compounds, 0.58% hits; max activation, %; D3R DiscoveRx beta-arrestin cells, luminescence, 90 min; in the data active = max activation above about 30%; note: 0% is about no effect
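Agonist mode: compounds and dopamine controls were applied to plated cells for 90 min at 37 degrees C after an overnight attachment at 1500 cells/well. Luminescent read-out followed 30 - 60 minutes at room temperature with DiscoveRx detection reagent.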
TDP1 cell noCPT: qHTS for Inhibitors of human tyrosyl-DNA phosphodiesterase 1 (TDP1): qHTS in cells in absence of CPT; DT40 Tdp1-/- hTDP1 cells, no CPT, ATP luminescence, 48 h; Potency, µM (highest dose often 46.2 µM), for the others: at the top dose activity change, negative = growth inhibition, actives largely listed as inhibitors; 420,000 compounds, 15% hits; note: potency is the fitted concentration of half-maximal effect; % is set by controls: 0 for no effect and ±100 for the full control effect; nearly all actives have a fitted effect of over 55% in size
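DT40 Tdp1-/-;hTDP1 cells, no CPT (DMSO vehicle only), 400 cells/well; compounds pin-transferred; ≥48 hr, 37 °C; CellTiter-Glo 30 min RT dark, luminescence read.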
IL1B secr inh: inhibitors of inflammasome signaling (IL-1 beta secretion); THP-1 LPS/ATP IL-1B secretion, AlphaLISA, 16 h; active compounds read low; 360,000 compounds, 4.7% hits; AID 743279; activity change, % at 57.5 µM; in the data active = activity change below about -50%; inconclusive = mostly about -30% to -49%; note: % is set by controls: 0 for no effect and ±100 for the full control effect
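Secreted IL-1B measured by AlphaLISA bead assay after 16 h compound exposure of THP-1 cells; compounds (final up to 57.5 uM) added 1 h before LPS (250 ng/mL) and ATP (1.25 mM) stimulation; lower signal means less secretion.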
ClpP mod: qHTS Assay for Activators of ClpP; ATP-dependent Clp protease proteolytic subunit (Bacillus subtilis (strain 168)), P80244; purified B. subtilis ClpP, FRET peptide cleavage, 20 min; Potency, µM (top dose mostly 57.5 µM), without a hit: at the highest dose activity change, negative = active; 340,000 compounds, 1.9% hits; AID 651965, 2013; active = well fitted falling curve with a large enough effect; inconclusive = small, poorly fitted or top-dose-only effect; inactive = no such curve, though single readings can be large or run the other way; note: potency is the fitted concentration of half-maximal effect; the source files actives as falling curves though it sought activators and does not explain the sign; nearly all actives have a fitted effect of over 65% in size
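FRET quenching reversal measured ClpP activation: 10 microg/mL B. subtilis ClpP at pH 8 with the FRET-FV decapeptide, read at 430 nm after 320 nm excitation. The 20-min minus 0-min signal was scaled between DMSO/no-enzyme wells and ADEP (5.8 microM final).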
* = called active by the depositor; i = inactive; ? = inconclusive; . = no result shown; [ ] = dose if it differs, or a comment. The list is not random: actives were taken first. Their share in the collection is about 21%. Unless noted, calls come from the whole dose curve; as a rule, active = well fitted inhibition curve with a large enough effect; inconclusive = small, poorly fitted or top-dose-only effect; inactive = flat fitted curve, though single readings scatter.

SMILES	DT40 TDP1 CPT	D3 antag	DRD3 agonist	TDP1 cell noCPT	IL1B secr inh	ClpP mod
Fc1ccc2c(c1)nnn2C1CCN(Cc2c(Cl)cccc2Cl)CC1	18µM*	-1	-23	18µM*	-3	-5%
COc1ccccc1N1CCN(Cc2ccc(Br)cc2)CC1	?	-110*	-5	?	9	-2%
Cc1ccc2nc(N3CCC(C(=O)N4CCC5(CC4)OCCO5)CC3)sc2c1	?	-51*	5	?	-2	-2%
C#CCN1CC(=O)N(COC(=O)C2C(C=C(C)C)C2(C)C)C1=O (stereo unspecified)	?	.	4	?	.	.
O=C(CN1CC=C(c2ccccc2)CC1)Nc1cc(Cl)ccc1Cl	?	3	-7	16µM*	i	-2%
O=c1oc2ccccc2c(O)c1Cc1c(O)c2ccccc2oc1=O	-4%[21.1 µM]	.	5	-8%[21.1 µM]	.	.
CCN(CC)c1ccccc1	-4%	6	0	-7%	31	-9%
CC[C@@H](O)C[C@H]1CCC[C@@]2(C[C@@H]3OC(=O)/C=C/[C@@](C)(O)[C@@H](O)[C@H](C)[C@@H](O)[C@H](OC4CCC(N(C)C)C(C)O4)[C@@H](O)[C@](C)(O)CCCCC/C=C/[C@@H]4CC(C)(C)O[C@@]4(O)C[C@H](O2)[C@H]3C)O1 (stereo partly specified)	0.016µM*	3	4	0.15µM*	-56*	1%
Cc1cc(C(=O)Nc2ccccc2)nn1C(C)(C)C	-1%	-5	-2	-28%	-4	.
CC(C)[C@H]1C(=O)N2CCC[C@H]2[C@]2(O)O[C@](NC(=O)[C@@H]3C[C@@H]4c5cccc6[nH]cc(c56)C[C@H]4N(C)C3)(C(C)C)C(=O)N12	?	.	5	19µM*	.	.
O=C(O)C(O)(c1ccc(Cl)cc1)C1(O)CCCC1 (stereo unspecified)	-20%	-8	-1	-11%	-20	-2%
Cc1c(C(=O)N2CCC(Cc3ccccc3)CC2)sc2ncnc(N3CCC(C)CC3)c12	21µM*	?	-7	?	-2	1%
CCN1C(=O)c2ccccc2Sc2ccc(NC(=O)Cc3ccc(OC)c(OC)c3)cc21	?	.	-8	?	.	-3%
O=[N+]([O-])c1ccc(S(=O)(=O)NN=C2CCCCC2)cc1	-37%	-52*	-13	?	-18	.
Cc1c(C(=O)Nc2ccccc2Cl)oc2ccc(S(=O)(=O)N3CCCCC3)cc12	21µM*	.	1	16µM*	.	5%
c1cncc(CNCCc2ccc3c(c2)OCO3)c1	4%	-14	-6	-9%	-6	2%
O=[As](O)(O)c1ccc(N=Nc2ccc(O)cc2)cc1	2%	-99*	-13	-8%	?	2%
CCOc1ccc2nc(N3CCC(C(=O)N4CCC5(CC4)OCCO5)CC3)sc2c1	?	-4	-1	?	-4	-3%
C1=C(c2ccccc2)CCNC1	-2%	-52*	-36	-4%	-6	3%
COc1cccc(CNCCc2ccc(F)cc2)c1	?	-6	2	?	-14	0%
Fc1ccc(CNCCc2ccccc2F)cc1	-7%	?	-11	-14%	-27	-3%
N#CCCn1cc(C(=O)Nc2ccc([N+](=O)[O-])cc2)c(-c2ccc3c(c2)OCCO3)n1	-6%	?	-14	-15%	-15	-9%
